Compound activity (PubChem BioAssay)
The entries come from a sample that favours hits as a whole.
LmPK inhibitor: blocks Leishmania mexicana pyruvate kinase activity; actives 0.37% (n = 290,000); Potency, µM (highest dose often 57.5 µM), without a hit: at the highest dose activity change, negative = inhibition, actives largely listed as inhibitors; purified LmPK, Kinase-Glo ATP luminescence, 1 h; also: potency is read from the fitted curve at half-maximal effect; % is scaled to controls: 0 for no effect and ±100 for the full control effect
Target sequence (Q27686 whole entry, looked up): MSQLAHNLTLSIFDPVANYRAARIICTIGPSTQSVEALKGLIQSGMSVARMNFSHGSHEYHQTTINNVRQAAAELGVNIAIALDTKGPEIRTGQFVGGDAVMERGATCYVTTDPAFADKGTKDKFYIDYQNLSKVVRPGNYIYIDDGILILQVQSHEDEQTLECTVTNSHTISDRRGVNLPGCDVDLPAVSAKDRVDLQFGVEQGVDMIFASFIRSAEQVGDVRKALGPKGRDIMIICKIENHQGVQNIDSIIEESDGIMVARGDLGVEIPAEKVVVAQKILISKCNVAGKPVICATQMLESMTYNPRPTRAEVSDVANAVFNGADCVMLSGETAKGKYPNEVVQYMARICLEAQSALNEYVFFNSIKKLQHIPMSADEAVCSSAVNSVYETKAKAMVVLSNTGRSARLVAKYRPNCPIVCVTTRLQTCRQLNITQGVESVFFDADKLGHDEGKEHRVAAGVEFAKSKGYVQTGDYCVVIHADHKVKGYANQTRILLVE
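In 50 mM imidazole pH 7.2 with 7 mM MgCl2, LmPK (0.1 nM) turned over PEP (0.5 mM) and ADP (0.1 mM) for 1 h at room temperature. Luciferase read-out of ATP.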
FBPA Giardia inh: blocks Giardia fructose-bisphosphate aldolase activity; A8B2U2; purified Giardia FBPA; Potency, µM (titrated, usually from 59.6 µM), for the others: at the highest dose activity, negative = inhibition, hits mostly inhibitors; actives 0.71% (n = 290,000); AID 2451; also: potency is read from the fitted curve at half-maximal effect; % is scaled to controls: 0 for no effect and ±100 for the full control effect; nearly all actives have a fitted effect of over 55% in size
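Giardia FBPA (40 nM reagent) was preincubated 10 min at RT with compound (up to 57.5 uM final), then substrate plus GAPDH/TPI/NAD/arsenate coupling system with diaphorase/resazurin was added; resorufin fluorescence (525/598 nm) was read after 20 min.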
RE007 growth inh: less growth of the S. pombe RE007 Vpr strain | S. pombe RE007 Vpr strain, BacTiter-Glo ATP luminescence, 24 h | Potency, µM (top dose mostly 92.2 µM), for the others: at the highest dose activity change, negative = less growth, usual class: inhibitors | actives 0.21% (n = 360,000); active = well fitted falling curve with a large enough effect; inconclusive = small, poorly fitted or top-dose-only effect; inactive = no such curve, though single readings can be large or run the other way; also: potency is read from the fitted curve at half-maximal effect; % is scaled to controls: 0 for no effect and ±100 for the full control effect; nearly all actives have a fitted effect of over 50% in size
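Fission yeast strain RE007, carrying one chromosomally integrated HIV-1 vpr copy, was seeded at OD 0.01 in PMG+AL medium with 23 nL pinned compound. After 24 h at 30 °C and 99% humidity, viability was read by BacTiter-Glo luminescence.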
TbPYK inhibitor: T. brucei pyruvate kinase inhibition; TbPYK enzyme, Kinase-Glo Plus ATP luminescence, 45 min; Potency, µM (top dose mostly 76.8 µM), inactives show at the highest dose activity, negative = inhibition, actives largely listed as inhibitors; actives 0.12% (n = 410,000); AID 624173; also: potency is read from the fitted curve at half-maximal effect; % is scaled to controls: 0 for no effect and ±100 for the full control effect; nearly all actives have a fitted effect of over 50% in size
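In this concentration-response screen, enzyme-free wells defined baseline while DMSO plates tracked drift. Each reaction combined TbPYK, substrate, compound and 130 uM ADP for 45 min at room temperature. Kinase-Glo Plus luminescence gave the signal.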
Cycloheximide cs: affects cycloheximide protein synthesis inhibition readout, counter-screen | cell reporter, cycloheximide protein synthesis inhibition counterscreen | max response, % | actives 12% (n = 300,000) | AID 2314; in the data active = max response mostly above about 13%, no sharp cut-off; inactive = mostly below about 14%; also: read at 38.3 µM for the half of the compounds with a filed dose; 0% is about no effect
Shiga inhibitor: inhibitors of Shiga toxin in Vero cells; actives 9.2% (n = 290,000); inhibition, % at 38.7 µM; Vero cells, Shiga toxin protein synthesis inhibition reporter; in the data active = inhibition mostly above about 28%, no sharp cut-off; inactive = mostly below about 43%; also: 0% is about no effect
An asterisk follows results filed as active; ? = inconclusive; / = not tested or not shown; [ ] = another dose, or the depositor's remark. Unless noted, calls follow the shape of the dose curve; as a rule, active = well fitted curve in the direction sought with a large enough effect; inconclusive = small, poorly fitted or top-dose-only effect, or another doubt; inactive = no such curve, though single readings can be large; an effect the other way counts as inactive or inconclusive.

SMILES | LmPK inhibitor | FBPA Giardia inh | RE007 growth inh | TbPYK inhibitor | Cycloheximide cs | Shiga inhibitor
Cc1ccc(NC(=O)CC2Nc3ccccc3NC2=O)cc1C (configuration not stated) | / | / | / | -12.1% | / | /
Cc1ccc(NC(=O)CCNC(=O)c2ccc(Cl)cc2)nc1 | -2.0% | -0.2% | 4.6% | 3.9% | 40.9* | 73.6*
N#Cc1ncc(-c2ccc3c(c2)OCCOCCOCCOCCO3)nc1C#N | -1.9% | -0.9% | 5.7% | -2.0% | 0.4 | 15.3
C/C(=N\NC(=O)c1cccnc1)c1cc2ccccc2o1 | -6.5% | -5.7% | -2.2% | 0.2% | 10.3 | 20.5
CCOc1ccccc1Oc1ncnc2c1oc1ccccc12 | / | / | / | 6.6% | / | /
CC(C)NC(=O)/C(C#N)=C/c1ccc2c(c1)OCCO2 | -4.6% | 20.7% | -6.9% | 2.3% | 21.8* | 85.3*
Cc1ccccc1OCCn1c(-c2ccc(Cl)cc2)nc2ccccc2c1=O | / | / | / | -5.7% | / | /
CCOc1ncccc1C(=O)OCC(=O)c1cc(OC)ccc1OC | -5.7% | -5.7% | -11.8% | -13.0% | -1.1 | -21.4
CCOC(=O)c1sc(NC(=O)c2ccc(S(=O)(=O)N(C)C)cc2)cc1C | 5.2% | -13.7% | -8.0%[3.69 µM] | / | -0.8 | -10.8
O=C(CNC(=O)c1ccccc1Cl)N/N=C/C=C/c1ccccc1 | -2.0% | 3.0% | 1.3% | -1.8% | 7.2 | 7.7
COc1cccc(C(=O)NCCSc2ccc(C)cc2)c1 | 1.8% | 32.3% | -7.2% | -10.2% | 20.7* | 19.3
CC(=O)c1cnc(Nc2cccc(C)c2)s1 | -23.5% | -6.8% | 27.9% | -12.8% | 48.1* | 118.8*
CCOC(=O)C1=Nc2ccccc2/C1=C\c1c(O)n(C)c(=O)n(C)c1=O | -1.5% | -12.6% | 6.4% | -6.6% | -1.8 | 3.4
CCOc1ccc(-c2cn3ccccc3n2)cc1 | 12.6µM* | -16.2% | ? | ? | 6.3 | 37.4
O=C(c1ccc2c(c1)OCO2)C1CCCN(C(=O)Nc2ccc(F)cc2F)C1 (configuration not stated) | 2.0% | 3.8% | -15.6% | -16.6% | 18.3* | 18.3
CNc1ccccc1-n1ccc(-c2ccccc2)n1 | 5.1% | -4.5% | ? | 3.2% | 35.6* | 86.5*
COC(=O)N1N=C(c2ccc(Br)cc2)CC1(O)C(F)(F)F (configuration not stated) | -6.2% | 2.4% | 38.9% | -4.7% | 47.3* | 40.1*
CCCCC1=CC2=C(c3ccco3)C(=O)C(C)(OC(=O)c3ccc(OC)cc3)C(=O)C2=CO1 (configuration not stated) | / | 4.6% | / | / | / | /
COC(=O)N1CCC[C@@]2(CCN(Cc3cc(C(F)(F)F)cc(C(F)(F)F)c3)C2)C1 | / | 0.4% | / | 0.2% | / | /
COc1cc([C@@H]2Oc3cc([C@H]4Oc5cc(O)cc(O)c5C(=O)[C@H]4O)ccc3O[C@H]2CO)ccc1O | / | -9.4% | / | / | / | /
Brc1ccc(-c2csc(-c3nc(-c4ccc(Br)s4)cs3)n2)cc1 | / | / | / | 0.2% | / | /
CC(CNC(=O)c1cnn(-c2ccc(F)cc2)c1-n1cccc1)c1ccccc1 (configuration not stated) | / | / | / | 5.0% | / | /
CCC(C)/C(C)=N/NC(=O)CSc1nc2ccccc2[nH]1 (configuration not stated) | -2.5% | -6.8% | 15.3% | 0.3% | 16.0 | 66.6*
O=C(CSc1nc2ccccc2[nH]1)NCc1ccc(F)cc1 | 3.4% | 2.7% | -3.6% | -15.9% | 6.0 | 29.5
O=C(NCC(c1ccc2c(c1)OCO2)N1CCN(c2ccccc2F)CC1)c1ccccc1F (configuration not stated) | / | / | / | 0.2% | / | /
CC(C)CN1CCc2nc(N3CCN(C)CC3)ncc2C1 | / | / | / | 8.9% | / | /
CCOC(=O)N1CCC(NCCNC(=O)c2ccc(F)c(F)c2)CC1 | / | / | -4.2% | 5.1% | / | /
Cc1ccc(OCC(=O)c2ccc(Cl)s2)c([N+](=O)[O-])n1 | 2.1% | ? | -19.1% | 3.4% | 27.4 | 43.2
CCCN1CCN(C(=O)c2ccc(CS(=O)c3ccc(Br)cc3)o2)CC1 (configuration not stated) | / | / | -3.6% | 0.7% | / | /
CSc1cccc(NC(=O)c2sc3nc4n(c(=O)c3c2C)CCC4)c1 | 5.0% | / | 20.0% | 1.9% | 16.8* | 50.1*
